# Measurements published in PubChem BioAssay (NCATS).
# Records with an inconclusive call do not appear. A number with no mark means an inactive call. Calls follow the shape of the dose curve; as a rule, active = well fitted inhibition curve with a large enough effect; inconclusive = small, poorly fitted or top-dose-only effect; inactive = no such curve, though single readings can be large or run the other way.
# Biological target: Retinaldehyde dehydrogenase 3 (Homo sapiens) (UniProt P47895)
# Assay: qHTS for Inhibitors of the Aldehyde Dehydrogenase Family (ALDH1A3) Primary screen (AID 2061315);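 also: plate controls were DMSO vehicle for no effect and reference inhibitor for full effect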
# Settings: ALDH inhibition qHTS; series mostly up to 56 µM; activity change, negative = inhibition: at the top concentration
row,Structure (SMILES),"activity change, negative = inhibition"
1,CS(=O)(=O)Nc1ccc2oc3c(OC(F)F)ccc(C(=O)Nc4c(Cl)cncc4Cl)c3c2c1,-14.6%
2,Nc1c(-c2ccccc2)nc(Cl)c2c(O)n[nH]c(=O)c12,-0.453%
3,CCNC(=O)C1CC(F)(c2ccc(CN3CCCC3)c(F)c2)C1 (stereo not given),16.1%
4,Cc1cccc2c1NC(=O)C2(c1ccc(O)cc1)c1ccc(O)cc1,-0.206%
5,COc1cc(N)c(Cl)cc1C(=O)NC[C@@H]1CCN2CCC[C@@H]12,5.98%
6,O=C(O)Cc1ccc2oc(-c3ccc(NC(=O)/C=C/c4ccc(Br)cc4)c(F)c3)nc2c1,0.364%
7,C[C@H](Nc1cc2c(-c3ccc4c(c3)OCO4)noc2cn1)c1ccccc1,16.9%
8,O=C(NCc1ccccn1)Nc1nnc(-c2ccco2)o1,3.64%
9,Cc1cc(C)nc(NS(=O)(=O)c2ccc(NC(=S)NC(=O)COc3ccc(Br)cc3Cl)cc2)n1,17.2%
10,CC(OC1OCCN(Cc2n[nH]c(=O)[nH]2)C1c1ccc(F)cc1)c1cc(C(F)(F)F)cc(C(F)(F)F)c1 (stereo not given),13.9%
11,COc1cc(Nc2nc3c(s2)CCCC3c2ccc(F)cc2)ccc1-n1cnc(C)c1 (stereo not given),7.03%
12,CSc1ccc(C(=O)N[C@@H]2CCCC[C@@H]2NC(=O)CNC(=O)c2cc(C(F)(F)F)ccc2NC(=O)NC(C)C)cc1,22%
13,CC(C)S(=O)(=O)NC[C@H](C)c1ccc(-c2ccc(CCNS(C)(=O)=O)cc2)cc1,5.49%
14,CN(C)C(=O)NC1(c2ccccc2)CCN(CCC[C@]2(c3ccc(Cl)c(Cl)c3)CCCN(C(=O)c3ccccc3)C2)CC1,2.84%
15,O=C(O)c1cccc(S(=O)(=O)N2CCc3ccccc3C2)c1,-12.4%
